# Assay results as given in PubChem BioAssay.
# Calls of active or inactive are those of the source. Cut-off read from the data, not from the text of the source, unless noted: active = inhibition above about 80%; inactive = the rest.
# What was measured:
# [1] = target: NAD(+) hydrolase SARM1 (Homo sapiens) (UniProt Q6SZW1); assay: blocking NAD cleavage by SARM1 SAM-TIR – cell lysate, NAD-Glo luminescence (AID 1508614;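 active = compound whose remaining NAD level is above about 45 nM, limit read from the data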;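 note: higher remaining NAD means stronger inhibition of SARM1 NADase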); conditions: SAM-TIR HEK293T lysate NADase, at 1 µM, stronger effect = higher value
# [2] = growth inhibition, single agent or in combination, cell-based, chromothripsis tumors, cisplatin or BGB combos (AID 1671449); conditions: LFS_MB_P medulloblastoma cells;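 note: cells exposed for 96 hours; 0% = vehicle DMSO and 100% = killing by high DMSO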
# [3] = growth inhibition, single agent and combos, cell-based, chromothripsis tumors, cisplatin or BGB combos (AID 1671450); conditions: HDN33 neuroblastoma cells, stronger effect = higher value;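 note: cells exposed to compound for four days; 0% = vehicle DMSO and 100% = cell killing by high DMSO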
# [4] = growth inhibition, single agents and combos, ICB984, cell-based, cisplatin or BGB combos, synergistic combos for chromothripsis tumors (AID 1671451; call rule not given here;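 note: cells exposed for 96 hours before readout; 0% = vehicle DMSO and 100% = killing by high DMSO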); conditions: ICB984 medulloblastoma cells, drug combinations, stronger effect = higher value
# [5] = growth inhibition, single agents and combos, LFS_MB_1R, cell-based, cisplatin or BGB combos, synergistic combos for chromothripsis tumors (AID 1671452); conditions: LFS_MB_1R medulloblastoma cells, stronger effect = higher value;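 note: cells exposed for 96 hours before readout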
# [6] = growth inhibition, single agents and combos, HTB85, cell-based, BGB or cisplatin IC20 combos, synergistic combos for chromothripsis tumors (AID 1671453); conditions: HTB85 osteosarcoma cells, drug combinations, stronger effect = higher value;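 note: cells exposed for 96 hours before readout; 0% = vehicle DMSO and 100% = high DMSO killing control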
# [7] = growth inhibition, single agents and combos, CRL2098, cell-based, BGB or cisplatin IC20 combos, synergistic combos for chromothripsis tumors (AID 1671454); conditions: CRL2098 osteosarcoma cells, drug combinations, stronger effect = higher value;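 note: cells exposed for 96 h before readout; 0% = vehicle DMSO and 100% = killing by high DMSO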
# [8] = growth inhibition, single agents and combos, HD-MB03, cell-based, BGB or cisplatin IC20 combos, synergistic combos for chromothripsis tumors (AID 1671455; in the data active = inhibition above about 83%;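 note: 0% = vehicle DMSO and 100% = high DMSO as cytotoxic control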); conditions: HD-MB03 medulloblastoma cells, stronger effect = higher value
# [9] = growth inhibition, single agents and combos, UWB1.289, cell-based, BGB or cisplatin combos, synergistic combos for chromothripsis tumors (AID 1671456); conditions: UWB1.289 ovarian carcinoma cells, stronger effect = higher value;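 note: cells exposed to compound for four days; 0% = vehicle DMSO and 100% = killing by high DMSO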
# [10] = growth inhibition, single agents and combos, LFS_MB_2R, cell-based, cisplatin combos, synergistic combos for chromothripsis tumors (AID 1671457); conditions: LFS_MB_2R medulloblastoma cells, stronger effect = higher value;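 note: cells exposed to compound for four days before readout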
# [11] = growth inhibition, MDA-MB-436, cell-based, BGB or cisplatin combos, synergistic combos for chromothripsis tumors (AID 1671458; call rule not given here;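 note: cells exposed for 96 hours; 0% = vehicle DMSO and 100% = killing by high DMSO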); conditions: MDA-MB-436 breast carcinoma growth inhibition, drug combinations, stronger effect = higher value
# [12] = UWB1.289_BRCA1 ovarian cancer growth, cell-based, BGB or cisplatin combinations (AID 1671459); conditions: UWB1.289 BRCA1 ovarian carcinoma, drug combinations, stronger effect = higher value
# [13] = drug combination toxicity in non-malignant astrocytes – cell-based, BGB or cisplatin IC20 combos, cytotoxicity control for chromothriptic childhood tumor combination screen (AID 1671460); conditions: Human astrocytes, viability inhibition, drug combinations, at 0.5 µM, stronger effect = higher value;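 note: cells exposed to compounds for 96 hours before viability readout; 0% = vehicle and 100% = killing control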
# [14] = BT084 cell growth, single and combined drugs, ICGC_MB145, cisplatin and BGB IC40 combos (AID 1671461); conditions: BT084 medulloblastoma cells, drug combinations, stronger effect = higher value;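 note: cells exposed to drugs for 96 hours; 0% = vehicle DMSO and 100% = high DMSO full killing control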
# [15] = RCMB18 cell growth, single agent and combined, cisplatin and BGB IC40 combos (AID 1671462); conditions: RCMB18 medulloblastoma cells, stronger effect = higher value;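 note: cells exposed to compound for four days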
# [16] = CRL1545 cell growth, single agent and combined, cisplatin and BGB IC20 combos (AID 1671464); conditions: CRL1545 osteosarcoma cells, stronger effect = higher value;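 note: cells exposed to compound for 96 hours before readout; 0% = vehicle DMSO and 100% = high DMSO killing control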
# [17] = measured here: combination with BGB IC40, at 0.05 µM
# [18] = measured here: with BGB IC20 combination, at 0.5 µM
# [19] = measured here: with cisplatin IC20 combination, at 0.5 µM
# [20] = measured here: combination with cisplatin, at 0.5 µM
# [21] = measured here: combination with cisplatin, at 5 µM
# Sequence of NAD(+) hydrolase SARM1 (Homo sapiens) (Q6SZW1 whole entry, looked up): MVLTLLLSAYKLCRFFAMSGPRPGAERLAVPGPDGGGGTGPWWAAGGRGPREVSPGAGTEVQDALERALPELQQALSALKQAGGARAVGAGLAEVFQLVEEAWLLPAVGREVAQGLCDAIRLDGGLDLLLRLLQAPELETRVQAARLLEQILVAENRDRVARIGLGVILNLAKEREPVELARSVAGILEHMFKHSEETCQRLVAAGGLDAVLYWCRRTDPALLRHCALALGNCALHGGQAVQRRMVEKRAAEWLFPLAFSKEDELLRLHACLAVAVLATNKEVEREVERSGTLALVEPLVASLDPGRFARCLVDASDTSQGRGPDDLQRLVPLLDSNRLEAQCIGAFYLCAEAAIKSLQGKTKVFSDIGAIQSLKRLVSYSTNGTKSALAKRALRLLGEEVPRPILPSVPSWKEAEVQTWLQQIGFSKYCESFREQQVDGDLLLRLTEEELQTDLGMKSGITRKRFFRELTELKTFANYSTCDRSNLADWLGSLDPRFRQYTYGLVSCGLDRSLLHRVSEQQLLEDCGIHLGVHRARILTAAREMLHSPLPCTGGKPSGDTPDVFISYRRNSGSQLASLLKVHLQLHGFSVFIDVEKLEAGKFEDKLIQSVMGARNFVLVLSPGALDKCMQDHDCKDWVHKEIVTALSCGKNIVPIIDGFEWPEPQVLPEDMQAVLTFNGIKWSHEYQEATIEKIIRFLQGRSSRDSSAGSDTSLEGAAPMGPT
smiles,measurement,setting,value
O=C(O)COCCN1CCN([C@H](c2ccccc2)c2ccc(Cl)cc2)CC1,remaining NAD,[1],10 nM (inactive)
CO[C@H]1/C=C/O[C@@]2(C)Oc3c(C)c(O)c4c(O)c(c(C=NN5CCN(C)CC5)c(O)c4c3C2=O)NC(=O)/C(C)=C\C=C\[C@H](C)[C@H](O)[C@@H](C)[C@@H](O)[C@@H](C)[C@H](OC(C)=O)[C@@H]1C,inhibition,"[2]; at 0.5 µM, stronger effect = higher value",-11% (inactive)
same,inhibition,"[2]; measured here: combination with BGB IC20, at 0.005 µM",-12.4%
same,inhibition,"[2]; measured here: combination with BGB IC40, at 0.005 µM",-11.3%
same,inhibition,[2]; [17],7.63%
same,inhibition,"[2]; measured here: combination with cisplatin, at 0.5 µM, stronger effect = higher value",-13.1%
same,inhibition,"[2]; measured here: combination with cisplatin, at 5 µM, stronger effect = higher value",25%
same,inhibition,"[3]; BGB combo, at 5 µM",2%
same,inhibition,[3]; at 0.5 µM,2.94% (inactive)
same,inhibition,"[3]; cisplatin combo, at 5 µM",-6.32%
same,inhibition,[3]; [18],7.7%
same,inhibition,[3]; [19],10.2%
same,inhibition,"[3]; single agent, at 5 µM",0.074%
same,inhibition,"[4]; BGB IC20 combo, at 0.005 µM",6.74%
same,inhibition,"[4]; BGB IC40 combo, at 0.005 µM",-7.18%
same,inhibition,"[4]; BGB IC40 combo, at 0.05 µM",33.5%
same,inhibition,[4]; at 0.5 µM,-10.8% (inactive)
same,inhibition,"[4]; cisplatin combo, at 0.05 µM",33.5%
same,inhibition,"[4]; cisplatin combo, at 0.5 µM",-9.79%
same,inhibition,"[4]; cisplatin combo, at 5 µM",-23.1%
same,inhibition,"[4]; measured here: 5 uM single agent, at 5 µM",-0.291%
same,inhibition,[5]; at 0.5 µM,-13.7% (inactive)
same,inhibition,[5]; [17],-25.4%
same,inhibition,[5]; [20],34.7%
same,inhibition,[5]; [21],6.61%
same,inhibition,[6]; at 0.5 µM,-9.22% (inactive)
same,inhibition,"[6]; measured here: with BGB IC20, at 0.5 µM",-34.1%
same,inhibition,"[6]; measured here: with BGB IC20, at 5 µM",19.8%
same,inhibition,"[6]; measured here: with cisplatin IC20, at 0.5 µM",-3.74%
same,inhibition,"[6]; measured here: with cisplatin IC20, at 5 µM",32.8%
same,inhibition,"[6]; single agent, at 5 µM",32.5%
same,inhibition,[7]; at 0.5 µM,-28.2% (inactive)
same,inhibition,"[7]; measured here: combination with BGB at IC20, at 0.5 µM",-20.5%
same,inhibition,"[7]; measured here: combination with cisplatin at IC20, at 0.5 µM",-57.4%
same,inhibition,[8]; at 0.5 µM,-2.23% (inactive)
same,inhibition,"[8]; measured here: combo with BGB at IC20, at 0.5 µM",-1.06%
same,inhibition,"[8]; measured here: combo with cisplatin at IC20, at 0.5 µM",-3.79%
same,inhibition,[9]; at 0.5 µM,6.08% (inactive)
same,inhibition,"[9]; measured here: inhibition with BGB combination, at 0.05 µM",0.522%
same,inhibition,"[9]; measured here: inhibition with cisplatin combination, at 0.05 µM",-2.06%
same,inhibition,[10]; at 0.5 µM,-16.1% (inactive)
same,inhibition,[10]; [20],-10.3%
same,inhibition,[10]; [21],19.4%
same,inhibition,[11]; at 0.5 µM,-11.2% (inactive)
same,inhibition,"[11]; measured here: BGB combination, at 0.5 µM",-8.37%
same,inhibition,"[11]; measured here: BGB combination, at 5 µM",1.85%
same,inhibition,"[11]; measured here: cisplatin combination, at 0.5 µM",-22.5%
same,inhibition,"[11]; measured here: cisplatin combination, at 5 µM",4.56%
same,inhibition,"[12]; BGB combination, concentration series, at 5 µM",33.9%
same,inhibition,[12]; at 0.5 µM,4.15% (inactive)
same,inhibition,"[12]; cisplatin combination, concentration series, at 5 µM",22%
same,inhibition,[13],-6.54% (inactive)
same,inhibition,[13]; measured here: combo with BGB IC20,-11%
same,inhibition,[13]; measured here: combo with cisplatin IC20,-7.29%
same,inhibition,[14]; at 0.5 µM,-5.85% (inactive)
same,inhibition,"[14]; cisplatin combination, at 0.5 µM",-3.4%
same,inhibition,"[14]; cisplatin combination, at 5 µM",-36.2%
same,inhibition,"[14]; measured here: BGB IC40 combination 0.05 uM, at 0.05 µM",-6.21%
same,inhibition,"[14]; single agent, at 5 µM",-1.11%
same,inhibition,[15]; at 0.5 µM,-18.2% (inactive)
same,inhibition,"[15]; cisplatin combo, at 5 µM",4.58%
same,inhibition,"[15]; measured here: BGB IC40 combination, at 0.05 µM",-7.26%
same,inhibition,[15]; [20],-16%
same,inhibition,"[15]; single agent, at 5 µM",-21.9%
same,inhibition,[16]; at 0.5 µM,-32.1% (inactive)
same,inhibition,[16]; [18],-8.55%
same,inhibition,[16]; [19],-44%
same,inhibition,"[16]; single agent, at 0.05 µM",6.37%
same,inhibition,"[16]; single agent, at 5 µM",27.5%
